Assay results from the supplement of paper PMC6555819.

Tested on: PPARg:RXRa DBDmut IVT, anti-RXR (DBD mutation: RXRa K156A/R161A, NR concentration 270 nM, RXRa partner concentration 90 nM)
Assay: PBM binding z-score (relative to random genomic background probes); higher = stronger binding; sequences stand for … in GC…GCGATTGACAGCGTAGAATGAAGG
Method in brief: (§1)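 Scanned fluorescence from custom Agilent 4×180K protein-binding microarrays was regression-normalized. Binding z-scores use random background probes as reference. Ligand-free nuclear receptor dimers were incubated on the arrays for 1 h and detected with antibodies against each partner (one per run).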

Sequence | PBM binding z-score
ATCTCTAGGTAAGACTCAGTTCACTGAAGAACGC | 1.88
TCATATAGATAATACAGGTGAAAGTCGGCATCTA | 2.86
AATAAAGGGTCACTAGGCCAGAGTAGGTACGAAT | 4.52
TCGATTAGGTTACCAATGGGGCATTCAGCTTTCT | 2.52
ACTAGTTGGTCAGCTGACGTCACACACAATTCGG | 0.857
AATACAGGGTCATCGTAGTCCAGAGTACGCACAG | 2.79
CGAACGAGGGCATGAGATGATAGCAAATGCCGAT | 2.91
ATACCAAGGAGATCGTGAGGTCGTTGATACTAAC | -0.488
GCTAGCAGGCCATTTCGGTCACTCAATGACGGGC | 0.656
ACTATTAGGTGAGACGAGGGCAACCGATAGGTTG | 4.85
TCCTATAGGTAAATGCTAGGTGAAAGTCCGATCT | 2.2
ATCTCTAGATAAGACTCAGTTCAGTGAAGAACGC | -0.453
TTAGCAAGGTGAGCTGAGGTCGTTGATCCAACTC | 0.492
CGCCCAAGGTCATAGGAGGTCAGTGAAGACAGAT | 2.88
GCATATAGGTAGTACAAGGTGAAAGTCCGATTGT | 0.709
CAAACTAGGTCAAACGTCAAAGTCGAGCCAACCA | 8.33
GCGACTGGGGCATCAGCAGGTTACCGTAACTTAA | 3.92
GCTGCTAGGTCAGGTTGGTCAGCTTACGGGTACG | 2.99
CGTCCAAGGTCAGAGAGGTCAGTGAATGCCGAGT | 3.16
TAGCCTAGGTCAGGCGGGCCAGTATAGTGTCGGC | 0.604

Sequence | PBM binding z-score
TCTAGTTGGTCACCGAGGTCACACACGACGGGTA | 2.51
GCTGCTAGGTCAACTGTTGGTCAGCTAAAGCTCG | 5.26
ACAGACAGGTGATGAAGGCAACTCAGGCTATCAT | -0.272
CGAACTAGGTCATCCTGGACAGTGAATACATTGA | 8.23
TTACCAAGGTGAAGGTTGTTGATCCCTCTGTAGA | 1.42
GATACAGGGCCAAGGCCAGAGTACGCGTATTGAT | -0.255
TTACCAAGGTGCAAGGTCGTTGATGCACGCCTTG | -0.0401
CCTAGTTGATCAAGGTCACACACGCTATAGGTAC | 2.26
CATACTGGGCCACGAAAGGTCATTGATTCAGTGA | 4.74
CCTAGTGGGTCAAGGTCACACACGCTATAGGTAC | 6.82
GGAACGAGGGCATTCGTGTTGATAGCATGGCGAT | 3.27
TCTAGTTGGTCCCGGAGGTCACACACGACGGGTA | 1.7
CCTAGCAGCCCAGGGTCACTCAAGCATTTCGCTT | -0.614
CCTACTGGGTCAAGGTCATTGATCAGTCAAAGCA | 6.45
CAAACTAGGTTACCGGAAGGTCAAAGTCCGCATG | 7.31
TCATGTAGATCAGCAGGTTAAGAAAGCTGGCCAA | 1.87
AGAACGAGGGCAATGAGTTGATAGCGCGGGTGGC | 3.57
CCTTATGGGTCACTGACAGGTTATAGCATTTGGA | 5.9
GCGACTGGGGCAAAGCAGGTCACCATAAGGTTGG | 3.8
CGTCCAAGGTGAAAGGTCAGTGAAGAGATGACGG | 2.98

Tested on: PPARg:RXRa IVT, anti-PPARg (NR concentration 270 nM, RXRa partner concentration 90 nM)
Assay: as above
Method in brief: as §1

Sequence | PBM binding z-score
ATCTCTAGGTAAGACTCAGTTCACTGAAGAACGC | 1.2
TCATATAGATAATACAGGTGAAAGTCGGCATCTA | 1.53
AATAAAGGGTCACTAGGCCAGAGTAGGTACGAAT | 6.06
TCGATTAGGTTACCAATGGGGCATTCAGCTTTCT | 1.4
ACTAGTTGGTCAGCTGACGTCACACACAATTCGG | 0.972
AATACAGGGTCATCGTAGTCCAGAGTACGCACAG | 5.02
CGAACGAGGGCATGAGATGATAGCAAATGCCGAT | 1.69
ATACCAAGGAGATCGTGAGGTCGTTGATACTAAC | -0.258
GCTAGCAGGCCATTTCGGTCACTCAATGACGGGC | 0.325
ACTATTAGGTGAGACGAGGGCAACCGATAGGTTG | 3.95
TCCTATAGGTAAATGCTAGGTGAAAGTCCGATCT | 1.3
ATCTCTAGATAAGACTCAGTTCAGTGAAGAACGC | -0.237
TTAGCAAGGTGAGCTGAGGTCGTTGATCCAACTC | 1.3
CGCCCAAGGTCATAGGAGGTCAGTGAAGACAGAT | 4.26
GCATATAGGTAGTACAAGGTGAAAGTCCGATTGT | 1.04
CAAACTAGGTCAAACGTCAAAGTCGAGCCAACCA | 8.65
GCGACTGGGGCATCAGCAGGTTACCGTAACTTAA | 3.16
GCTGCTAGGTCAGGTTGGTCAGCTTACGGGTACG | 1.96
CGTCCAAGGTCAGAGAGGTCAGTGAATGCCGAGT | 3.45
TAGCCTAGGTCAGGCGGGCCAGTATAGTGTCGGC | 1.7

Sequence | PBM binding z-score
TCTAGTTGGTCACCGAGGTCACACACGACGGGTA | 4.29
GCTGCTAGGTCAACTGTTGGTCAGCTAAAGCTCG | 4.32
ACAGACAGGTGATGAAGGCAACTCAGGCTATCAT | -0.316
CGAACTAGGTCATCCTGGACAGTGAATACATTGA | 8.04
TTACCAAGGTGAAGGTTGTTGATCCCTCTGTAGA | 2.94
GATACAGGGCCAAGGCCAGAGTACGCGTATTGAT | -0.178
TTACCAAGGTGCAAGGTCGTTGATGCACGCCTTG | 1.05
CCTAGTTGATCAAGGTCACACACGCTATAGGTAC | 3.44
CATACTGGGCCACGAAAGGTCATTGATTCAGTGA | 5.55
CCTAGTGGGTCAAGGTCACACACGCTATAGGTAC | 8.11
GGAACGAGGGCATTCGTGTTGATAGCATGGCGAT | 2.25
TCTAGTTGGTCCCGGAGGTCACACACGACGGGTA | 1.82
CCTAGCAGCCCAGGGTCACTCAAGCATTTCGCTT | 0.169
CCTACTGGGTCAAGGTCATTGATCAGTCAAAGCA | 7.7
CAAACTAGGTTACCGGAAGGTCAAAGTCCGCATG | 6.8
TCATGTAGATCAGCAGGTTAAGAAAGCTGGCCAA | 0.284
AGAACGAGGGCAATGAGTTGATAGCGCGGGTGGC | 2.39
CCTTATGGGTCACTGACAGGTTATAGCATTTGGA | 6.16
GCGACTGGGGCAAAGCAGGTCACCATAAGGTTGG | 4.81
CGTCCAAGGTGAAAGGTCAGTGAAGAGATGACGG | 5.2
